{"source": "the supplement of paper PMC8728848", "binders": {"B1": {"name": "Pwp4 (Candida glabrata) (protein)", "chain": "MGSSHHHHHHSSGLVPRGSHMASVGNPITVSNVCSFPKNWHRTAGFRALTARLGIGIQSDSYKELLNYPGTFQLTTQQSSTTKPNFQISGLVGNIYGLTIVPSYLLVELTGYFVPPVSGEYTFSLEGSDDAAIIFIANPSTFKCGHVEDWPTAYDNDVTVTESIHATRTIYMIEGVAYPIRIAYYNGLSLGKLQASFTDPEGVKRVDWNGYIWRYDSCDTCSYV"}}, "assay_in_all_cases": "glycan array binding signal (z-score within array); higher = stronger binding", "conditions_in_all_cases": "glycan notation: IUPAC condensed, linker removed", "key": {"Fuc(a1-2)Gal(b1-3)GlcNAc": {"molecular_target": "Fuc(a1-2)Gal(b1-3)GlcNAc", "in_short": "(§1)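 Glycan array data came from 3228 arrays in the Consortium for Functional Glycomics database, and only arrays with an available protein sequence were kept. Glycan names were put into IUPAC-condensed notation, and columns mapping to the same glycan were averaged. The binding signal is a within-array Z-score, averaged across arrays of one protein sequence run at different concentrations or buffers and across linkers. A negative Z-score can be read as non-binding.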"}, "[1]": {"molecular_target": "Fuc(a1-2)Gal(b1-4)GlcNAc(b1-2)Man(a1-3)[Fuc(a1-2)Gal(b1-4)GlcNAc(b1-2)Man(a1-6)]Man(b1-4)GlcNAc(b1-4)[Fuc(a1-6)]GlcNAc", "in_short": "as §1"}, "[2]": {"molecular_target": "Fuc(a1-2)Gal(b1-4)GlcNAc6S", "in_short": "as §1"}, "[3]": {"molecular_target": "Fuc(a1-2)Gal(b1-4)[Fuc(a1-3)]GlcNAc(b1-3)Gal(b1-4)[Fuc(a1-3)]GlcNAc(b1-3)Gal(b1-4)[Fuc(a1-3)]GlcNAc", "in_short": "as §1"}, "[4]": {"molecular_target": "Fuc(a1-2)[Gal(a1-3)]Gal(b1-4)GlcNAc(b1-2)Man(a1-3)[Fuc(a1-2)[Gal(a1-3)]Gal(b1-4)GlcNAc(b1-2)Man(a1-6)]Man(b1-4)GlcNAc(b1-4)[Fuc(a1-6)]GlcNAc", "in_short": "as §1"}, "[5]": {"molecular_target": "Fuc(a1-2)[GalNAc(a1-3)]Gal(b1-3)GlcNAc(b1-2)Man(a1-3)[Fuc(a1-2)[GalNAc(a1-3)]Gal(b1-3)GlcNAc(b1-2)Man(a1-6)]Man(b1-4)GlcNAc(b1-4)[Fuc(a1-6)]GlcNAc", "in_short": "as §1"}, "[6]": {"molecular_target": "Gal(a1-3)Gal(b1-3)GlcNAc(b1-3)GalNAc", "in_short": "as §1"}, "[7]": {"molecular_target": "Gal(b1-3)GlcNAc(a1-6)Gal(b1-4)GlcNAc", "in_short": "as §1"}, "[8]": {"molecular_target": "Gal(b1-3)GlcNAc(b1-2)[Gal(b1-3)GlcNAc(b1-6)]Man(a1-6)[Gal(b1-3)GlcNAc(b1-2)Man(a1-3)]Man(b1-4)GlcNAc(b1-4)GlcNAc", "in_short": "as §1"}, "[9]": {"molecular_target": "Gal(b1-3)GlcNAc(b1-3)Gal(b1-4)GlcNAc(b1-2)[Gal(b1-3)GlcNAc(b1-3)Gal(b1-4)GlcNAc(b1-6)]Man(a1-6)[Gal(b1-3)GlcNAc(b1-3)Gal(b1-4)GlcNAc(b1-2)Man(a1-3)]Man(b1-4)GlcNAc(b1-4)[Fuc(a1-6)]GlcNAc", "in_short": "as §1"}, "[10]": {"molecular_target": "Gal(b1-3)GlcNAc(b1-3)Gal(b1-4)GlcNAc(b1-3)Gal(b1-4)GlcNAc(b1-2)[Gal(b1-3)GlcNAc(b1-3)Gal(b1-4)GlcNAc(b1-3)Gal(b1-4)GlcNAc(b1-6)]Man(a1-6)[Gal(b1-3)GlcNAc(b1-3)Gal(b1-4)GlcNAc(b1-3)Gal(b1-4)GlcNAc(b1-2)Man(a1-3)]Man(b1-4)GlcNAc(b1-4)[Fuc(a1-6)]GlcNAc", "in_short": "as §1"}, "[11]": {"molecular_target": "Gal(b1-4)GalNAc(b1-3)[Fuc(a1-2)]Gal(b1-4)GlcNAc", "in_short": "as §1"}, "[12]": {"molecular_target": "Gal(b1-4)GlcNAc(b1-3)Gal(b1-4)GlcNAc(b1-2)Man(a1-3)[Gal(b1-4)GlcNAc(b1-3)Gal(b1-4)GlcNAc(b1-2)Man(a1-6)]Man(b1-4)GlcNAc(b1-4)GlcNAc", "in_short": "as §1"}, "[13]": {"molecular_target": "Gal(b1-4)GlcNAc(b1-3)Gal(b1-4)GlcNAc(b1-3)Gal(b1-4)GlcNAc(b1-3)Gal(b1-4)GlcNAc(b1-3)Gal(b1-4)GlcNAc(b1-3)Gal(b1-4)GlcNAc(b1-2)Man(a1-3)[Gal(b1-4)GlcNAc(b1-3)Gal(b1-4)GlcNAc(b1-3)Gal(b1-4)GlcNAc(b1-3)Gal(b1-4)GlcNAc(b1-3)Gal(b1-4)GlcNAc(b1-3)Gal(b1-4)GlcNAc(b1-2)Man(a1-6)]Man(b1-4)GlcNAc(b1-4)GlcNAc", "in_short": "as §1"}, "[14]": {"molecular_target": "Gal(b1-4)GlcNAc(b1-6)[Gal(b1-4)GlcNAc(b1-3)]GalNAc", "in_short": "as §1"}, "Gal3S(b1-4)Glc": {"molecular_target": "Gal3S(b1-4)Glc", "in_short": "as §1"}, "Gal6S(b1-4)GlcNAc": {"molecular_target": "Gal6S(b1-4)GlcNAc", "in_short": "as §1"}, "[15]": {"molecular_target": "GalNAc(b1-4)GlcNAc(b1-2)Man", "in_short": "as §1"}, "GalNAc(b1-4)GlcNAc6S": {"molecular_target": "GalNAc(b1-4)GlcNAc6S", "in_short": "as §1"}, "GalNAc(b1-6)GalNAc": {"molecular_target": "GalNAc(b1-6)GalNAc", "in_short": "as §1"}, "[16]": {"molecular_target": "GlcNAc(b1-2)Man(a1-3)[GlcNAc(b1-4)][GlcNAc(b1-2)Man(a1-6)]Man(b1-4)GlcNAc(b1-4)[Fuc(a1-6)]GlcNAc", "in_short": "as §1"}, "[17]": {"molecular_target": "GlcNAc(b1-2)[GlcNAc(b1-6)]Man(a1-6)[GlcNAc(b1-2)Man(a1-3)]Man(b1-4)GlcNAc(b1-4)GlcNAc", "in_short": "as §1"}, "[18]": {"molecular_target": "GlcNAc(b1-3)Gal(b1-4)GlcNAc(b1-3)Gal(b1-4)GlcNAc(b1-2)Man(a1-3)[GlcNAc(b1-3)Gal(b1-4)GlcNAc(b1-3)Gal(b1-4)GlcNAc(b1-2)Man(a1-6)]Man(b1-4)GlcNAc(b1-4)[Fuc(a1-6)]GlcNAc", "in_short": "as §1"}}, "note": "About 410 targets per protein were measured; listed, in parts, are those with the strongest signals and a random draw of the rest.", "data": [{"binder": "B1", "values": [{"measurement": "glycan array binding signal (z-score)", "setting": "Fuc(a1-2)Gal(b1-3)GlcNAc", "result": -0.913}, {"measurement": "glycan array binding signal (z-score)", "setting": "[1]", "result": 0.039}, {"measurement": "glycan array binding signal (z-score)", "setting": "[2]", "result": -0.4}, {"measurement": "glycan array binding signal (z-score)", "setting": "[3]", "result": 1.61}, {"measurement": "glycan array binding signal (z-score)", "setting": "[4]", "result": -0.415}, {"measurement": "glycan array binding signal (z-score)", "setting": "[5]", "result": -0.763}, {"measurement": "glycan array binding signal (z-score)", "setting": "[6]", "result": -0.55}, {"measurement": "glycan array binding signal (z-score)", "setting": "[7]", "result": 2.97}, {"measurement": "glycan array binding signal (z-score)", "setting": "[8]", "result": -0.162}, {"measurement": "glycan array binding signal (z-score)", "setting": "[9]", "result": 5.18}, {"measurement": "glycan array binding signal (z-score)", "setting": "[10]", "result": 2.9}, {"measurement": "glycan array binding signal (z-score)", "setting": "[11]", "result": -0.019}, {"measurement": "glycan array binding signal (z-score)", "setting": "[12]", "result": 0.09}, {"measurement": "glycan array binding signal (z-score)", "setting": "[13]", "result": 3.83}, {"measurement": "glycan array binding signal (z-score)", "setting": "[14]", "result": 0.033}, {"measurement": "glycan array binding signal (z-score)", "setting": "Gal3S(b1-4)Glc", "result": -0.366}, {"measurement": "glycan array binding signal (z-score)", "setting": "Gal6S(b1-4)GlcNAc", "result": -0.68}, {"measurement": "glycan array binding signal (z-score)", "setting": "[15]", "result": -0.392}, {"measurement": "glycan array binding signal (z-score)", "setting": "GalNAc(b1-4)GlcNAc6S", "result": -0.423}, {"measurement": "glycan array binding signal (z-score)", "setting": "GalNAc(b1-6)GalNAc", "result": -0.402}, {"measurement": "glycan array binding signal (z-score)", "setting": "[16]", "result": -1}, {"measurement": "glycan array binding signal (z-score)", "setting": "[17]", "result": 7.51}, {"measurement": "glycan array binding signal (z-score)", "setting": "[18]", "result": 1.26}]}]}
